PubChem BioAssay AID602350 (Broad Institute, 2012)
Entries with a potency or affinity are not part of this list. Values without a mark were called inactive.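 How the source made its calls: active means absorbance falls by 30% or more versus neutral controls, with a potency fitted within twice the top valid dose; inconclusive means no clear call, values can overlap the other calls; inactive means change opposite to expected direction, plus the rest.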

molecular target: Protein disulfide-isomerase (Homo sapiens) (UniProt P07237); assay: PDI inhibitors, insulin aggregation turbidity, dose response, biochemical, absorbance, cherry-picked samples (AID 602350); conditions: recombinant PDI insulin aggregation, absorbance 650 nm, 90 min; series mostly up to 19.5 µM; activity change, negative = inhibition: at the top concentration;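 further: 0% = neutral controls and -100% = rutin hydrate positive control wells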
Sequence (P07237 whole entry, looked up): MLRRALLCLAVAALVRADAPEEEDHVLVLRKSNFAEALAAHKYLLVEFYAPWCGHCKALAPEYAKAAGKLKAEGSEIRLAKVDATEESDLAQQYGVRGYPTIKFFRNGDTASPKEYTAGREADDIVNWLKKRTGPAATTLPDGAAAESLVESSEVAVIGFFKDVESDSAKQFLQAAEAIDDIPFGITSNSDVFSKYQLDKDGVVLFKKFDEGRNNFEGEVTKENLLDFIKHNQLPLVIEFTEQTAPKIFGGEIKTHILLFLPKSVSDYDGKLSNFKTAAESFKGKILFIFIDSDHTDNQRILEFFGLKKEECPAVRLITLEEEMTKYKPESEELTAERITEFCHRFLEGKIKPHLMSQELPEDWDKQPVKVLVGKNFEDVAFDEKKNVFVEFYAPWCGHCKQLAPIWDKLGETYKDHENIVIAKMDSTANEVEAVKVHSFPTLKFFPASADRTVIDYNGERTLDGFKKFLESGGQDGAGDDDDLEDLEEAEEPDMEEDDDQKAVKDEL

SMILES	activity change, negative = inhibition
CCOc1ccc2nc(NS(=O)(=O)Cc3ccccc3)sc2c1	9.16%
CCCCNC(=O)Nc1ccon1	4.27%
CCN(CC)C(=O)CSc1nnc([C@H](Cc2c[nH]c3ccccc23)NC(=O)OC(C)(C)C)o1	-12.5%
C[C@@H]1CN([C@H](C)CO)C(=O)c2cc(NC(=O)Cc3cn(C)c4ccccc34)ccc2O[C@@H]1CN(C)S(=O)(=O)c1ccc(F)cc1	-15.5%
O=C(CN(CCc1ccccc1)C(=O)CNS(=O)(=O)c1ccccc1)NCC1CCCO1 (stereo not given)	6.4%
CCOC(=O)Oc1c(OC)cc(C(=O)O[C@@H]2C[C@@H]3CN4CCc5c([nH]c6cc(OC)ccc56)[C@H]4C[C@@H]3[C@H](C(=O)OC)[C@H]2OC)cc1OC	6.28%
Cc1ccc(SCC(=O)c2sc(-c3ccccc3)nc2C)cc1	2.26%
CN(C)CCN(C(=O)c1ccc(S(=O)(=O)N2CCc3ccccc32)cc1)c1nc2ccc(F)cc2s1	-1.71%
S=C(NCCN1CCOCC1)Nc1ccc(Br)cc1	0.916%
CC(=O)NC1(c2nnnn2CCOC(=O)Nc2ccc(Cl)cc2)CCCCC1	14.4%
CC(C)N1CCCC(C)(C(=O)Nc2nc3ccccc3n2C)C1 (stereo not given)	3.76%
CC(=O)c1ccc(NC(=O)c2cc(Cl)nc3ccccc23)cc1	1.56%
Cc1ccc(S(=O)(=O)c2ccc(Oc3cccc(C)c3)cc2)cc1	7.71%
O=S(=O)(Nc1ccc(C(O)(C(F)(F)F)C(F)(F)F)cc1)c1ccc(Cl)c2nonc12	-7.86%
Cc1ccc(N(Cc2ccccc2)C(=O)c2cccc(S(=O)(=O)N3CC(C)OC(C)C3)c2)cc1 (stereo not given)	12.2%
CC1CCc2sc(C(=O)N/N=C/C3CCCCC3)cc2C1 (stereo not given)	-2.94%
COc1ccc(C2c3ccc(O)cc3Oc3ncn(Cc4ccco4)c(=N)c32)cc1OC (stereo not given)	-11.4%
Cc1cc(Cl)ccc1OCc1n[nH]c(=S)n1C1CCCCC1	12.3%
CCCCNC(=O)N1CCN(C(=O)C2CCCO2)CC1 (stereo not given)	-3.88%
CN1C(=O)NC(c2ccccc2)C2=C1CN(c1cccc(C(F)(F)F)c1)C2=O (stereo not given)	12.6%

SMILES	activity change, negative = inhibition
Cc1cc(C(=O)Cn2nnc3ccccc3c2=O)c(C)n1-c1ccccc1F	1.9%
O=c1cc(CN2CCN(S(=O)(=O)/C=C/c3ccccc3)CC2)c2ccc(O)cc2o1	-3.96%
COc1ccc(C(=O)c2c(C)c3cc(C)ccc3n2CC(O)CN2CCOCC2)cc1 (stereo not given)	-5.21%
O=C(CN1C(=O)NC2(CCCC2)C1=O)Nc1ccc(C(F)(F)F)cc1	4.1%
COc1cccc(/C=C2\CCCCC2=O)c1	2.74%
CCOc1ccc2nc(SCC(=O)c3ccc(Cl)s3)sc2c1	5.42%
O=c1cc(CSc2nnnn2-c2ccc(O)cc2)nc2sccn12	-21.6%
Cc1ccc(CN(c2ccc(C(=O)Nc3ccc4c(c3)OCO4)cc2)S(C)(=O)=O)cc1	8.91%
CC(=O)OCC(=O)NCc1ccc2c(c1)OCO2	-0.026%
CCOC(=O)c1c(CN2CCOCC2)n(-c2ccccc2)c2cc(Br)c(O)cc12	-9.21%
O=C1CN(c2nc3ccccc3n3cnnc23)CC(=O)N1CCc1ccccc1	5.79%
Cc1ccc(O)c(NC(=O)CSc2n[nH]c(-c3ccccc3)n2)c1	-3.42% [at 6.8 µM]
Cc1noc(C)c1S(=O)(=O)Nc1ccc2c(c1)CC(=O)N([C@@H](C)CO)C[C@@H](C)[C@@H](CN(C)S(=O)(=O)c1ccc(F)cc1)O2	-24.7%
CCOC(=O)c1c(CN(C)C)n(-c2ccccc2)c2cc(Br)c(O)cc12	-18.2%
CNc1ncnc2c1ncn2[C@H]1CN(Cc2cccc3ccccc23)C[C@@H](CO)O1	-2.87%
COc1ccc(CNC(=O)c2ccc(CS(=O)Cc3cccc(Cl)c3)o2)cc1 (stereo not given)	2.11%
O=C(c1ccc(OCCN2CCCCC2)cc1)c1c(-c2ccc(O)cc2)sc2cc(O)ccc12	-12.5%
N#Cc1ccccc1CSc1nnc(Cc2ccccc2)o1	-1.56%
CCOC(=O)CN(c1ccccc1)S(=O)(=O)c1ccc(F)cc1	-16%
CCOc1ccc(C(=O)NCC(=O)OCC(=O)N(C)CC(=O)Nc2ccccc2CC)cc1OCC	14%
